In the library only some 19% were active in any assay of this set; here they are far more common.
KB-V1 MDR tox = KB-V1 MDR subline cytotoxicity; KB-V1 MDR cells viability, CellTiter-Glo, 72 h; Potency, µM (top dose mostly 46.1 µM), usual class: cytotoxic; 400,000 tested, 3.4% active; AID 1347076; also: nearly all actives have a fitted effect of over 60% in size
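Following 72 h at 37 degrees C with compound, KB-V1 cell viability was read by CellTiter-Glo luminescence, medium being phenol-red-free DMEM plus 10% FBS; concentration-response parameters came from normalized, curve-fitted qHTS data.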
TDP1 cell CPT = growth inhibition of DT40 Tdp1-/-;hTDP1 cells with camptothecin (screen for TDP1 inhibitors); AID 686979; 420,000 tested, 12% active; chicken DT40 Tdp1-/-;hTDP1 cells + 20 nM CPT, ATP luminescence, 48 h; Potency, µM (top dose mostly 46.2 µM), for the others: at the top dose activity change, negative = growth inhibition, hits mostly inhibitors; also: nearly all actives have a fitted effect of over 55% in size
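Chicken DT40 Tdp1-/- cells stably complemented with human TDP1 were seeded at 400 cells/well in medium containing 20 nM camptothecin, exposed to pin-transferred compounds, and grown at 37 °C for at least 48 hr. Viability was read as ATP luminescence.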
KB-3-1 cytotox = KB-3-1 parental cell cytotoxicity; KB-3-1 viability, CellTiter-Glo ATP luminescence, 72 h; Potency, µM (top dose mostly 46.1 µM), actives largely listed as cytotoxic; 400,000 tested, 1.4% active; AID 1347075; also: nearly all actives have a fitted effect of over 60% in size
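Here the drug-naive KB-3-1 line serves as comparator for MDR sub-line selectivity; cells received compound titrations, 72 h at 37 °C, then CellTiter-Glo readout.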
HT1080 IDH1KD tx = HT-1080 IDH1 knockdown cell toxicity (counter line) | HT-1080 IDH1 knockdown viability, ATP luminescence, 48 h | Potency, µM (top dose mostly 46.1 µM), inactives show at the top dose activity, negative = toxicity, most hits filed as cytotoxic | 360,000 tested, 2% active | AID 686971;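 also: 0% = DMSO wells and -100% = cell-free medium wells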
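IDH1KD HT-1080 cells, 750/well, RPMI + 5% FBS; compound pinned after 2 h settling; 48 h, 37 °C; CellTiter-Glo luminescence; % activity normalised to DMSO and no-cell wells; curves fitted, classed by r2 and efficacy.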
HT1080-NT tox = kills 2HG-producing HT-1080-NT fibrosarcoma cells. HT-1080-NT fibrosarcoma viability, CellTiter-Glo ATP luminescence, 48 h. Potency, µM (top dose mostly 46.1 µM), for the others: at the top dose activity, negative = less viability, actives largely listed as cytotoxic. AID 686970. 360,000 tested, 1.6% active;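 also: NT is the 2HG producing partner of a matched IDH1 knockdown line; 0% = DMSO-treated cells and -100% = media-only wells without cells; nearly all actives have a fitted effect of over 55% in size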
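Compounds were tested in concentration-response format on HT-1080-NT cells for 48 hours at 37 degrees C. Cell viability came from CellTiter-Glo luminescence; curves were classified by r2, response magnitude and activity.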
TDP1 cell noCPT = qHTS for Inhibitors of human tyrosyl-DNA phosphodiesterase 1 (TDP1): qHTS in cells in absence of CPT | AID 686978, 2013 | 420,000 tested, 15% active | DT40 Tdp1-/- hTDP1 cells, no CPT, ATP luminescence, 48 h | Potency, µM (series often up to 46.2 µM), without a hit: top-dose activity change, negative = growth inhibition, actives largely listed as inhibitors; also: nearly all actives have a fitted effect of over 55% in size
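Growth kinetics read by CellTiter-Glo luminescence after ≥48 hr at 37 °C. Cells: DT40 Tdp1-/- stably carrying human TDP1, 400 per well, compound exposure in the absence of CPT (DMSO vehicle).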
Numbers without * were called inactive; i = inactive; ? = inconclusive; · = no result given; ! = not confirmed by another sample; [ ] = remark or other dose. Calls follow the shape of the dose curve; as a rule, active = well fitted curve in the direction sought with a large enough effect; inconclusive = small, poorly fitted or top-dose-only effect, or another doubt; inactive = no such curve, though single readings can be large; an effect the other way counts as inactive or inconclusive. Unless noted, % is scaled to controls: 0 for no effect and ±100 for the full control effect; potency is read from the fitted curve at half-maximal effect.

SMILES	KB-V1 MDR tox	TDP1 cell CPT	KB-3-1 cytotox	HT1080 IDH1KD tx	HT1080-NT tox	TDP1 cell noCPT
Cc1nc2ccc(Cl)cn2c1P(=S)(N1CCOCC1)N1CCOCC1	i	14.6µM*	i	3.8%	0.4%	?
COC(=O)C1=C(c2ccc(OCc3ccccc3)c(F)c2)C[C@@H]2CC[C@H]1N2C	i	?	i	-0.2%	-19.5%	23.1µM*
COc1ccc2[nH]cc(CCN(C(C)C)C(C)C)c2c1	·	?	·	·	·	-27.5%[92.5 µM]
CC[C@H]1CN2CCc3cc(OC)c(OC)cc3C2C[C@@H]1C[C@H]1NCCc2cc(OC)c(OC)cc21 (stereo partly specified)	2.06µM*	0.13µM*	0.206µM*	0.0517µM*	0.0517µM*	0.0082µM*
Nc1c(C(=O)Nc2cccc(Br)c2)sc2nc3c(cc12)N1CCC3CC1	?	·	i	·	·	·
CC(=O)NC(Cc1ccc(N(CCCl)CCCl)cc1)C(=O)NCC(=O)NCC(=O)O (stereo unspecified)	i	6.51µM*	i	7.4%	0.0%	10.3µM*
COC(/C(C)=C/C=C/C(C)=C/c1coc(C)n1)C(C)C1CC(O)C2(C)OC2C=CC(C)C2CC(CC(=O)O2)CC2OC2C(=O)O1 (stereo unspecified)	i	0.116µM*	?	?	0.013µM*	0.0184µM*
CCN(CC)c1ccccc1	i	-3.7%	i	5.6%	17.6%	-7.5%
Nc1c(C(=O)Nc2ccc(Cl)c(C(F)(F)F)c2)sc2nc3c(cc12)N1CCC3CC1	·	13µM*	·	·	·	13µM*
COc1ccc(-n2nnnc2C(c2ccccc2OC(F)(F)F)N2CCC(n3c(=O)[nH]c4ccccc43)CC2)cc1 (stereo unspecified)	i	20.6µM*	?	?	?	18.4µM*
CCNC(=O)C1CCCN(Cc2cc(C(F)(F)F)ccc2Cl)CC1 (stereo unspecified)	i	25.9µM*	i	22.4%	26.1%	?
CC1CN2c3ccc([N+](=O)[O-])cc3CC3(C(=O)N(C)C(=O)N(C)C3=O)C2C(C)O1 (stereo unspecified)	i	18.9%	i	4.1%	0.0%	1.5%
CC(C)Oc1ccc(CCN)cc1Cl	i	5.17µM*	i	?	0.7%	5.8µM*
c1ccc(CN2COC3CCCCCC32)cc1 (stereo unspecified)	i	?	i	2.2%	28.1%	-17.6%
CCOC(=O)c1c(NC(=O)C(c2ccccc2)c2ccccc2)sc2c1C1CCN2CC1	23.1µM*	20.6µM*	?	-0.6%	-23.8%	23.1µM*
COc1ccc(C(C)(C)C)cc1NC(=O)CCCn1c(=O)oc2ccccc21	i	-23.9%	i	-12.6%	-1.9%	?
N[C@@H](CCP(=O)(O)O)C(=O)O	·	1.6%	·	·	·	0.9%
c1ccc(NC2=Nc3ccccc3CC2)cc1	i	-29.3%	i	-7.4%	-0.6%	?
COc1cc(O)cc2c1C(=O)OC(C)CCCC(=O)CCC/C=C\2 (stereo unspecified)	?	0.0%	i	-6.0%	8.5%	?
Cc1cc(O)c(CN2CC=C(c3ccccc3)CC2)cc1C(C)C	i	?	i	4.3%	0.0%	?
Cn1c(O)c(C(=Nc2ccc(F)cc2)c2ccccc2Cl)c(=O)n(C)c1=O	i	?	i	-5.7%	-9.6%	7.31µM*
O=C(Nc1ccccc1C(F)(F)F)c1cccn(Cc2ccccc2)c1=O	i	?	i	·	·	18.4µM*
C[C@@H]1O[C@@H](O[C@@H]2C=C3CCC4C(CC[C@]5(C)[C@@H](c6ccc(=O)oc6)CC[C@]45O)[C@@]3(C)CC2)[C@H](O)[C@H](O)[C@H]1O (stereo partly specified)	?	0.058µM*	0.0103µM*	0.0092µM*	0.0073µM*	0.0146µM*
CCOC(=O)C1(CCc2ccccc2)CCN(CC(O)CO)CC1 (stereo unspecified)	i	-10.3%	i	-6.5%	-10.3%	-23.3%
O=C(CCn1c(=O)oc2ccccc21)N1CCN(C(c2ccccc2)c2ccccc2)CC1	?	16.4µM*	i	24.1%	1.2%	?
SMILES	KB-V1 MDR tox	TDP1 cell CPT	KB-3-1 cytotox	HT1080 IDH1KD tx	HT1080-NT tox	TDP1 cell noCPT
C[C@@H]([C@H](O)c1ccccc1)N(C)C	·	2.2%	·	·	·	-10.0%
C=CCN1C(=O)/C(=C/c2cccs2)C(=O)NC1=S	i	16.4µM*	i	?	?	14.6µM*
C#CCN1C(=O)S/C(=C\c2ccc(N3CCOCC3)cc2C)C1=O	i	?	i	15.6%	11.9%	7.31µM*
C=C1C2CC[C@@]3(C)C(c4ccoc4)OC(=O)C[C@@]13OC1CC(=O)C(C)(C)C(C(OC(C)=O)C(=O)OC)[C@@]12C (stereo partly specified)	·	?	·	·	·	-13.6%
COc1ccccc1N1C(=O)NC(=O)/C(=C/c2ccc([N+](=O)[O-])s2)C1=O	i	8.2µM*	i	?	-26.3%	14.6µM*
CCN(CC)P(c1n(C)cc[n+]1C)N(CC)CC	i	?	i	1.1%	0.1%	23.1µM*
COc1ccc(OC)c(C[C@H](C)N)c1	·	-29.7%[92.5 µM]	·	·	·	-27.0%[92.5 µM]
COC1C(C)OC(OC2CC(C)(O)Cc3cc4c(c(O)c32)C(=O)c2c(O)cc3c(c2C4=O)OC2OC3(C)C(O)C(N(C)C)C2O)C(OC)C1(C)OC (stereo unspecified)	i	0.082µM*	0.461µM*	16.4µM*	?	0.116µM*
C[C@H](CO)N1C[C@H](C)[C@@H](CN(C)C(=O)Nc2ccc(C(F)(F)F)cc2)Oc2c(NS(=O)(=O)c3cccs3)cccc2C1=O	i	?	i	2.2%	8.1%	?
COc1ccccc1-n1c(-c2ccccc2Cl)nc2ccccc2c1=O	i	?	i	0.4%	1.1%	14.6µM*
COc1cccc(-n2c(/C=C/c3ccccn3)nc3ccccc3c2=O)c1	?	?	?	3.2%	4.5%	?
Cc1ccc(-n2c(/C=C/c3ccc(Br)s3)nc3ccccc3c2=O)cc1	i	23.1µM*	?	·	·	20.6µM*
OC(CN1CC=C(c2ccccc2)CC1)c1ccccc1 (stereo unspecified)	i	-8.8%	i	1.1%	-2.1%	?
Cc1ccnc(NC(=O)CCCc2ccc(N(CCCl)CCCl)cc2)n1	i	0.231µM*	?	-1.6%	5.5%	0.581µM*
O=C(COc1ccccc1)N1CCN(CC2CC3C=CC2C3)CC1 (stereo unspecified)	?	?	i	12.5%	0.0%	?

Screens (PubChem BioAssay)
